# Inconclusive results are not listed. Unmarked numbers belong to inactive results. The source made the active and inactive calls. The call rests on the fitted dose curve; in most records, active means well fitted cell-killing curve with a large enough effect; inconclusive means small, poorly fitted or top-dose-only effect, or effect the other way; inactive means no such curve, though single readings can be large or run the other way.
# Experiment: Quantitative High-Throughput drug screen in 47 multiple myeloma cell lines against the NCATS MIPE library collection: PE2_PLB cell viability assay (AID 1919869); further: nearly all actives have a fitted effect of over 35% in size
# Conditions: PE2_PLB myeloma cells viability, ATP luminescence, 48 h; series mostly up to 45.8 µM; viability (% of control): at the top concentration
# Procedure, shortened: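 Myeloma cells (500/well) treated with MIPE 4.0 compounds for 48 h at 37 °C, 5% CO2. Viability read as ATP via CellTiter-Glo luminescence after 5 min at RT; DMSO-only wells = 100%, media-only = 0% viability.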
# Potency means the concentration at half of the fitted maximal effect.
Structure (SMILES),viability (% of control) [%],Potency
CCCC[N+]1(C)[C@H]2CC(OC(=O)[C@H](CO)c3ccccc3)C[C@H]1[C@H]1O[C@H]12 (some centres not stated),88,
CCOC(=O)c1cncn1[C@H](C)c1ccccc1,90.6,
N#C[C@H](O[C@@H]1O[C@H](CO[C@@H]2O[C@H](CO)[C@H](O)[C@H](O)[C@H]2O)[C@H](O)[C@H](O)[C@H]1O)c1ccccc1,,18700 nM (active)
CC1(N2CCC(n3c([C@@H]4CCCNC4)nc4ccccc43)CC2)CCCCCCC1,,16600 nM (active)
O=c1[nH]c2ccccc2n1C1CCN(Cc2ccc(-c3[nH]c4cc5ncnc5cc4nc3-c3ccccc3)cc2)CC1,,2350 nM (active)
CC(C)N(CCNC(=O)CN1CCCC1=O)C(C)C,116,
C[C@@H]1[C@H](O)[C@@H](C)C=CC=CCCC=CC=CC=CC=C[C@H](O[C@H]2O[C@@H](C)[C@H](O)[C@@H](N)[C@@H]2O)CC2O[C@](O)(C[C@@H](O)[C@H](O)CC[C@@H](O)C[C@@H](O)C[C@@H](O)CC(=O)O[C@H]1C)C[C@H](O)[C@H]2C(=O)O,117,
CN[C@@H]1Cc2cccc3[nH]c(=O)n(c23)C1,109,
CC(=Cc1csc(C)n1)[C@@H]1C[C@H]2O[C@@H]2CCC[C@H](C)[C@@H](O)[C@@H](C)C(=O)C(C)(C)[C@@H](O)CC(=O)O1,65,
Clc1ccccc1C(c1ccccc1)(c1ccccc1)n1cccn1,114,
C[C@@H]1CC[C@H]2[C@@H](C)C(=O)O[C@@H]3O[C@@]4(C)CC[C@H]1[C@]32OO4,,743 nM (active)
Cc1[nH]nc2ccc(-c3cncc(OC[C@@H](N)Cc4c[nH]c5ccccc45)c3)cc12,,935 nM (active)

# — PubChem BioAssay (NCATS)
